The supplement of paper PMC6555819

These sequences were tested on VDR:RXRa (NR concentration 270 nM, RXRa partner concentration 90 nM) (assay: PBM binding z-score (relative to random genomic background probes); higher = stronger binding; sequences stand for … in GC…GCGATTGACAGCGTAGAATGAAGG).
Method: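 Protein-binding microarray (Agilent 4x180K custom design, double-stranded 60-nt probes: 5' GC cap, 34-nt variable region, 24-nt constant primer region; full probe sequence given). Purified or IVT nuclear receptor:RXRα heterodimers (3:1 NR:RXRα, mostly 270:90 nM) or homodimers were incubated for 1 h in PBS with 2% milk and no ligand, then detected with Alexa488 antibodies. Fluorescence from o1-orientation probes (~5 replicates averaged) was converted to z-scores against 500 random hg19 background probes. Variable regions are seed direct-repeat (DR0–DR5) sites, all their single-nucleotide variants and half-site ablations.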

Row | Sequence | PBM binding z-score
1 | GGAACGAGGGCATTCGAGTCGATAGCATGGCGAT | 1.99
2 | ATCTCTAGGTAACATGTTCAGTGAAAGAGAGGAC | 0.0615
3 | CCTTACCGGTCACGAGGTTATAGCACGACGAGCG | 2.17
4 | AGTCAAAGTGCAGGACGAGGTAACGTAAAGCACG | -0.0485
5 | AATACAGGTTCATCGTAGGCCAGAGTACGCACAG | 4.6
6 | CCTACTGGGACATCAGGTCATTGATATCAACGTT | 1.99
7 | ACTCGGAGGAAAAAGGTCAGAGCTACGCCAGTGA | 2.07
8 | ATCTCTAGGTAAAAGTGCAGTGAATCCCGAGGAT | 0.00627
9 | AAGACAGGGTCATCGTAGGCCAGAGTACGCACAG | 5.14
10 | CCTATTAGTTGACCATAAGGGCAACCAAAGCTCG | 0.939
11 | CAAACTAGGTCAAGGTCAAAATCGGTTTGTGCCA | 4.7
12 | ACAGACAGGTGATGAAGGTAATTCAGGCTATCAT | 0.0212
13 | CTTACTGGGCCAAGGTCATTGATCAGTCAAAGCA | 3.44
14 | CCTACTGGGCCATGGTCATTGATCAGTCAAAGCA | -0.434
15 | GATACAGGGTCAGCGAGAGGCCAGAGTATGGAAA | 3.67
16 | GGAACGAGGGCATTCGAGTTGAGAGCATGGCGAT | 3.07
17 | AATACAGGGTCATCGTAAGCCAGAGTACGCACAG | 4.87
18 | CCAGACAGGTAAGAAGGTAACTCAGCCTCGATTA | 0.00354
19 | ACTCTTAGTTGACTTAGGGCAACCGATACGACGC | 0.416
20 | TTACCAAGCTGAAGGTCGTTGATCCCTCTGTAGA | 0.724

Row | Sequence | PBM binding z-score
21 | ATACCAAGGTGATCGTGAGGCCGTTGATACTAAC | 0.401
22 | ATATGTTGGTTAGCTGGGGTCATTCAGACTAGGC | 5.16
23 | CCAGACAGGTGAAAGGTAACTCAATCTGGTACGC | 0.936
24 | GTATATAGGTAATACAAGGTGAAAGTCCGATTGT | 0.822
25 | AGAATGAGGTTAAGATCAGGGGAACAGAATACAT | 1.33
26 | ACTATTAGTTGAGACGAGGGCAACCAATAGGTTG | 0.987
27 | CCTACTGGGCGAAAAAGGTCATTGATGCCGATAA | 4.21
28 | AGAATGAGGTTATCCGTAGATCAGGGAAGAAAGT | 1.44
29 | TATACAGGGTTAAAGGCCAGAGTACGAATGTCGA | 2.09
30 | AGAATGAGGTTATTAAGATTAGGGAATTGCGGTC | 1.29
31 | AGTCAAAGTTCAGGACGGGGTAACGTAAAGCACG | 3.34
32 | CCTACTCGGCCAAAGGTCATTGATTCCAATGCTC | 4.8
33 | CCTACTTGGCCATTCAGAGGTCATTGATCATATG | 4.04
34 | ACTTACGTGTCAACGAGGTTATAGCACGCGTATA | 5.46
35 | ACAGACAGGTGATGAAGGTAACTAAGGCTATCAT | 0.295
36 | TCTAGTTGGTCAAAGGTAACACACTCGAAATGCG | 1.7
37 | TAGACTAGGTCATGGGCCAGTATACCACGCGAAC | 1.76
38 | GCTCGGAGGACAAGGTCATAGCTTTGTCCGTAGA | 3.33
39 | TCTTGTAGATCAGCAGGTTAAGAGAGCTGGCCAA | 0.132
40 | CCTTCTAGGTCAATGGTCAGCTAAAGCAGCTCGC | 1.16
